# LGR2 antag: blocks bursicon-induced cAMP signaling via Drosophila LGR2. HEK293 LGR2, CRE-luciferase, bursicon-stimulated, 4 h. inhibition, % at 9.99 µM. 380,000 tested, 0.35% active;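 active = drop in luminescence signal, shown as inhibition above about 50% in the replicate tests, limit read from the data, passing the limit was not always enough; inconclusive = probably only some replicates passing the limit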;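 note: agonist challenge used bursicon conditioned medium at about half maximal strength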
# EWS-Fli block: blocks EWS/Fli oncoprotein-driven transcription. A673 NR0B1-luciferase reporter, viability-normalised. inhibition, % at 12.6 µM. 350,000 tested, 0.67% active;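 active = mean inhibition of at least 50% after viability correction, with every replicate also passing that limit; inconclusive = mean reaches 50% but only one of two replicates passes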;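 note: firefly luciferase signal divided by Alamar Blue viability fluorescence both relative to DMSO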
# TWEAK Fn14 block: blocks TWEAK-Fn14 interaction in a reporter cell assay; TWEAK-stimulated Fn14 reporter cells, luciferase luminescence, 8 h; inhibition, % at 10 µM; 360,000 tested, 2% active; AID 1159606; in the data active = inhibition above about 50%
# TROY NFkB inh: TROY signaling inhibition. Q293 LMP1-TROYcd NF-kB luciferase reporter, 4 h. AID 1347056. 360,000 tested, 0.98% active. inhibition, % at 10 µM;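 active = compounds whose plate-normalised and pattern-corrected inhibition of the luciferase reporter signal at the single screening dose is 50% or more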
# EBV LMP1 NFkB: inhibitors of Epstein-Barr LMP1-induced NF-kappaB reporter | LMP1-induced NF-kappaB luciferase reporter cells, luminescence | inhibition, % at 12.5 µM | 350,000 tested, 0.69% active; in the data active = inhibition above about 41%; inconclusive = no clear call, values can overlap the other calls;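 note: 0% = neutral control wells and 100% = reference inhibitor control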
# PAX8 inh HTS: inhibitors of PAX8 transcriptional activity in RMG-I cells; 360,000 tested, 1.2% active; RMG-I TPO-luciferase reporter, SteadyGlo, 24 h; inhibition, % at 12.6 µM;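 active = mean replicate inhibition at least 60% with every replicate also reaching 60%; inconclusive = only one of the two criteria is met; inactive = mean below 60% and not all replicates reaching 60%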;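 note: luciferase light reporting Pax8 driven TPO promoter activity; plate controls were median of neutral control wells for no effect and mitoxantrone controls for full effect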
# Starred values were filed as active, the others as inactive; ? = inconclusive; . = no result given. Compounds with a hit are over-represented: about 3.1% of the library has one in this group of screens.
SMILES,LGR2 antag,EWS-Fli block,TWEAK Fn14 block,TROY NFkB inh,EBV LMP1 NFkB,PAX8 inh HTS
CCOC(=O)N1CCC(=NNC(=O)COc2ccc(OC)cc2)CC1,2,.,96*,-8,3,-8
Cc1cccc(N2CCN(C(=O)Cn3nc(Cc4ccncc4)c4ccccc4c3=O)CC2)c1C,3,5,-14,-2,91*,0
CC(C)NC(=O)Nc1ccc2c(c1)CC(=O)N([C@H](C)CO)C[C@H](C)[C@H](CN(C)S(=O)(=O)c1cccs1)O2,-8,-8,.,.,.,-28
Cc1ccc(S(=O)(=O)N(C)C[C@@H]2Oc3cc(C#Cc4ccncc4)ccc3S(=O)(=O)N([C@H](C)CO)C[C@@H]2C)cc1,37,28,.,.,.,78*
Cn1nnnc1Sc1ncnc2scc(-c3cccs3)c12,.,.,.,.,53*,.
COc1ccc(S(=O)(=O)N(C)C[C@@H]2Oc3ccc(NS(=O)(=O)c4ccc(C)cc4)cc3C(=O)N([C@H](C)CO)C[C@H]2C)cc1,-1,-7,.,.,.,-2
C[C@@H]1CCCCO[C@H](CN(C)C(=O)Nc2ccc(C(F)(F)F)cc2)[C@@H](C)CN([C@H](C)CO)C(=O)c2cc(NS(=O)(=O)c3ccc(Cl)cc3)ccc2O1,10,-1,.,.,.,48
COc1ccc(C(=O)Nn2c(SCC(=O)c3ccc(Cl)cc3)nc3ccccc3c2=O)cc1,.,.,91*,79*,48*,32
CN(C)C(=O)C[C@H]1C[C@@H]2c3cc(NC(=O)Nc4ccccc4F)ccc3O[C@@H]2[C@H](CO)O1,-11,-12,.,.,.,-9
CC(=O)Nc1ccc(C=NNc2nnc(NN=Cc3ccc(NC(C)=O)cc3)c3ccccc23)cc1,?,29,56*,38,45*,-13
CNC(=O)COC(=O)c1c2c(nc3ccccc13)CCC2,1,4,-6,18,-11,11
CC(C)(C)c1ccc(/C=C(\c2nc3ccccc3[nH]2)S(=O)(=O)c2ccccc2)cc1,.,.,95*,46,3,.
CCN(C(=O)c1cnc(N2CCN(c3ncccn3)CC2)c2ccccc12)c1cccc(Cl)c1,.,.,66*,26,16,.
C[C@H](CO)N1C[C@H](C)[C@H](CN(C)Cc2ccc(C(=O)O)cc2)Oc2ccc(NS(=O)(=O)c3ccccc3)cc2C1=O,-2,-15,.,.,.,.
CC1(C)c2[nH]c3ccccc3c2C[C@@H]2C(=O)N(Cc3ccccc3Cl)C(=O)N21,2,7,51*,30,-4,9
CNC(=O)C[C@@H]1CC[C@@H]2[C@H](COc3ccc(NC(=O)c4cc(C)on4)cc3C(=O)N2C)O1,12,-4,.,.,.,40
O=C(/C=C/Nc1ccc(F)cc1)c1cccs1,.,.,13,18,-35,.
Cc1ccc(C)c(Oc2cc(NC(=O)CCCn3nc(C)c([N+](=O)[O-])c3C)cc([N+](=O)[O-])c2)c1,27,15,73*,44,4,7
CCOc1ccccc1N(CC(=O)N1CCCC1)S(C)(=O)=O,2,1,11,6,49*,14
COc1ccc(-n2c(NC(=O)c3ccco3)c(C#N)c3nc4ccccc4nc32)cc1,.,.,6,-23,0,1
CCCNC(=O)C[C@H]1CC[C@@H]2[C@@H](COc3ccc(NC(=O)c4ccc(OC)cc4)cc3C(=O)N2C)O1,3,-23,.,.,.,-6
COC(=O)c1c(C)[nH]c(C(=O)/C=C/c2ccc(C)cc2)c1C,-44,91*,25,-10,3,10
Cn1ncc([N+](=O)[O-])c1C(=O)Nc1ccc2c(c1)OCCO2,.,.,82*,59*,11,.
COc1ccc(NC(=O)C(Cl)=C(Cl)Cl)cn1,12,8,-26,-18,3,52
Cc1noc(C)c1S(=O)(=O)Nc1ccc2c(c1)C(=O)N([C@@H](C)CO)C[C@@H](C)[C@@H](CN(C)S(=O)(=O)c1ccc(Cl)cc1)O2,-4,-8,.,.,.,.
SMILES,LGR2 antag,EWS-Fli block,TWEAK Fn14 block,TROY NFkB inh,EBV LMP1 NFkB,PAX8 inh HTS
Cc1noc(C)c1NC(=O)N(C)C[C@@H]1Oc2c(NS(=O)(=O)c3ccccc3)cccc2C(=O)N([C@@H](C)CO)C[C@H]1C,0,-3,.,.,.,-12
Cc1ccnc(NC(=O)c2ccc3c(c2)OCO3)c1,32,7,55*,15,13,10
C[C@@H]1CCCCO[C@H](CN(C)CC2CCCCC2)[C@@H](C)CN([C@H](C)CO)C(=O)c2cc(NS(=O)(=O)c3cccs3)ccc2O1,1,-1,.,.,.,3
C[C@@H]1CN([C@H](C)CO)S(=O)(=O)c2ccc(C#CC3(O)CCCC3)cc2O[C@H]1CN(C)C,-6,4,.,.,.,.
CC(=O)N(C)C[C@H]1Oc2ncc(-c3ccc(C#N)cc3)cc2C(=O)N([C@@H](C)CO)C[C@H]1C,-16,-11,.,.,.,.
CNC(=O)NC(=S)NC(=O)c1ccccc1Cl,4,-1,-13,8,-9,-4
Oc1ccccc1C=Nc1cccc2ccccc12,0,43,69*,66*,-3,14
CC(C)(C)c1ccc(C(=O)Nc2ccc(Cl)cc2)cc1,-62,-120,-28,-79,-28,29
Cc1cc(-c2ccccc2)n2ncc(-c3ccccc3)c2n1,60*,38,89*,74*,-8,-8
CC(=O)Nc1cc(C(=O)NCc2ccco2)ccc1Sc1ccc(Cl)cc1,.,-13,5,14,11,17
COC(=O)C1=C(C)N(Cc2cccc(C(F)(F)F)c2)C(=NCc2ccc(OC)cc2)NC1c1cccc(C(F)(F)F)c1 (stereo not drawn),11,50,.,.,.,77*
COc1ccc([N+](=O)[O-])c(S(=O)(=O)c2ccc(Cl)cc2)n1,97*,20,97*,66*,62*,82*
Cc1ccc(-c2cc(C(=O)N3CCOCC3)no2)cc1,63*,54*,86*,67*,39,9
Cc1csc(NC(=O)C(C)Oc2ccc(Br)cc2)n1 (stereo not drawn),10,-7,13,-9,-3,106*
O=C(O)c1ccc(C2(c3ccc(C(=O)O)cc3)OC(=O)c3ccccc32)cc1,-14,-3,7,-11,2,10
Cc1ccc(S(=O)(=O)N2c3ccccc3OCC2c2ccccc2)cc1 (stereo not drawn),.,.,63*,16,2,.
C=CCn1c(O)c(C2=c3ccccc3=NC2=O)c2ccccc21,12,47,30,33,40,-18
CCOC(=O)c1c(C)nn(-c2ccc(NC(=O)c3c(C)noc3C)cc2)c1C,-4,12,20,13,4,20

# Assay outcomes as filed in PubChem.
